# This is one part of a sample in which the strongest signals are shown more often than they occur.
# B1: PX9937A-bvu-521-23-521 (Bacteroides vulgatus) (protein)
# chain: LDLAPEDYYGAGNFWKEASQPKAFMLGLHAQLRSYYDMFYTLGELRGGTQRVGTSSLNTSLNYADIRSQNISEDIPGISNWNGLYSPIMQVNHFIQEVENGCTFLDDATRSRYLGQAYGMRALYYFMLYRTFGGVPLITKVDILDGKPSADKFYVERATPEATMEFIKADINKSENYFGNNTSFDAYDWSRYATLMLKAEIYMWAAKVSITGFTATGATDLQTAKTALSGIIGHFELMDNFASIFSCDNKKNTEIIFAMPFIEGEASNDGGRFLYQDAVFLGQAYGRNGKVIEKDTLNLKGTGGVFRDEYTEDFWKTFKEGDSRRDATFMEYYMKNDNGTLSEFGCVMKKRIGTINSNDNRIYISDIPVYRYADALLMMAEIENGLNNPCASYINEVRKRAYGDTFEENKYTEGSYAENELAILQERDKEFVSEGKRWFDVLRMHDASGRSLVFSANANYPGTNPILGTEEAYKMLWPVNIGTLNVNPLLTQTPGYGKK
# Assays:
# Experiment in all cases: glycan array binding signal (z-score within array); higher = stronger binding
# Conditions in all cases: glycan notation: IUPAC condensed, linker removed
# Fuc(a1-2)Gal(b1-3)GlcNAc = target: Fuc(a1-2)Gal(b1-3)GlcNAc
# Summary of the method: (§1)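 The Consortium for Functional Glycomics database supplied 3228 glycan arrays, of which those lacking an available protein sequence were dropped. The binding signal, a within-array Z-score, was averaged across arrays of the same protein sequence and across linkers. Negative scores can be read as non-binding.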
# [1] = target: Fuc(a1-2)Gal(b1-4)GlcNAc(b1-2)Man(a1-3)[Fuc(a1-2)Gal(b1-4)GlcNAc(b1-2)Man(a1-6)]Man(b1-4)GlcNAc(b1-4)[Fuc(a1-6)]GlcNAc
# Summary of the method: as §1
# [2] = target: Fuc(a1-2)Gal(b1-4)GlcNAc(b1-3)Gal(b1-4)GlcNAc(b1-2)Man(a1-3)[Fuc(a1-2)Gal(b1-4)GlcNAc(b1-3)Gal(b1-4)GlcNAc(b1-2)Man(a1-6)]Man(b1-4)GlcNAc(b1-4)GlcNAc
# Summary of the method: as §1
# [3] = target: Fuc(a1-2)Gal(b1-4)GlcNAc(b1-3)[Fuc(a1-3)[Gal(b1-4)]GlcNAc(b1-6)]Gal(b1-4)Glc
# Summary of the method: as §1
# [4] = target: Fuc(a1-2)Gal3S(b1-4)GlcNAc
# Summary of the method: as §1
# [5] = target: Fuc(a1-2)[Gal(a1-3)]Gal(b1-3)GalNAc(b1-3)Gal(a1-4)Gal(b1-4)Glc
# Summary of the method: as §1
# [6] = target: Fuc(a1-2)[Gal(a1-3)]Gal(b1-4)GlcNAc(b1-2)Man(a1-3)[Fuc(a1-2)[Gal(a1-3)]Gal(b1-4)GlcNAc(b1-2)Man(a1-6)]Man(b1-4)GlcNAc(b1-4)GlcNAc
# Summary of the method: as §1
# [7] = target: Fuc(a1-2)[Gal(a1-3)]Gal(b1-4)GlcNAc(b1-3)GalNAc
# Summary of the method: as §1
# [8] = target: Fuc(a1-2)[Gal(a1-3)]Gal(b1-4)[Fuc(a1-3)]GlcNAc(b1-3)GalNAc
# Summary of the method: as §1
# [9] = target: Fuc(a1-2)[GalNAc(a1-3)]Gal(b1-4)GlcNAc(b1-3)[Fuc(a1-2)[GalNAc(a1-3)]Gal(b1-4)GlcNAc(b1-6)]GalNAc
# Summary of the method: as §1
# [10] = target: Fuc(a1-2)[GalNAc(a1-3)]Gal(b1-4)GlcNAc(b1-6)GalNAc
# Summary of the method: as §1
# [11] = target: Fuc(a1-2)[GalNAc(a1-4)]Gal(b1-4)GlcNAc
# Summary of the method: as §1
# [12] = target: Gal(a1-3)Gal(b1-4)GlcNAc(b1-2)Man(a1-3)[Gal(a1-3)Gal(b1-4)GlcNAc(b1-2)Man(a1-6)]Man(b1-4)GlcNAc(b1-4)GlcNAc
# Summary of the method: as §1
# [13] = target: Gal(a1-3)Gal(b1-4)[Fuc(a1-3)]GlcNAc(b1-2)Man(a1-3)[Gal(a1-3)Gal(b1-4)[Fuc(a1-3)]GlcNAc(b1-2)Man(a1-6)]Man(b1-4)GlcNAc(b1-4)GlcNAc
# Summary of the method: as §1
# [14] = target: Gal(a1-3)[Gal(a1-4)]Gal(b1-4)GlcNAc
# Summary of the method: as §1
# Gal(b1-3)GlcNAc = target: Gal(b1-3)GlcNAc
# Summary of the method: as §1
# Gal(b1-3)GlcNAc(b1-2)Man = target: Gal(b1-3)GlcNAc(b1-2)Man
# Summary of the method: as §1
# [15] = target: Gal(b1-3)GlcNAc(b1-3)Gal(b1-4)GlcNAc(b1-2)Man(a1-3)[Gal(b1-3)GlcNAc(b1-3)Gal(b1-4)GlcNAc(b1-2)Man(a1-6)]Man(b1-4)GlcNAc(b1-4)GlcNAc
# Summary of the method: as §1
# [16] = target: Gal(b1-4)GlcNAc(b1-2)[Gal(b1-4)GlcNAc(b1-6)]Man(a1-6)[Gal(b1-4)GlcNAc(b1-2)Man(a1-3)]Man(b1-4)GlcNAc(b1-4)GlcNAc
# Summary of the method: as §1
# [17] = target: Gal(b1-4)GlcNAc(b1-3)Gal(b1-4)GlcNAc(b1-3)Gal(b1-4)GlcNAc(b1-3)Gal(b1-4)GlcNAc(b1-3)Gal(b1-4)GlcNAc(b1-2)Man(a1-3)[Gal(b1-4)GlcNAc(b1-3)Gal(b1-4)GlcNAc(b1-3)Gal(b1-4)GlcNAc(b1-3)Gal(b1-4)GlcNAc(b1-3)Gal(b1-4)GlcNAc(b1-2)Man(a1-6)]Man(b1-4)GlcNAc(b1-4)GlcNAc
# Summary of the method: as §1
# [18] = target: Gal(b1-4)GlcNAc(b1-6)[Gal(b1-3)]GalNAc
# Summary of the method: as §1
# [19] = target: Gal(b1-4)GlcNAc(b1-6)[Gal(b1-4)GlcNAc(b1-3)]GalNAc
# Summary of the method: as §1
# Gal(b1-4)GlcNAc6P = target: Gal(b1-4)GlcNAc6P
# Summary of the method: as §1
# Gal3S(b1-3)GalNAc = target: Gal3S(b1-3)GalNAc
# Summary of the method: as §1
# [20] = target: Gal3S(b1-4)[Fuc(a1-3)]GlcNAc6S
# Summary of the method: as §1
# Gal6S(b1-3)GlcNAc6S = target: Gal6S(b1-3)GlcNAc6S
# Summary of the method: as §1
binder,measurement,setting,value
B1,glycan array binding signal (z-score),Fuc(a1-2)Gal(b1-3)GlcNAc,-0.251
same,glycan array binding signal (z-score),[1],0.307
same,glycan array binding signal (z-score),[2],0.158
same,glycan array binding signal (z-score),[3],-0.083
same,glycan array binding signal (z-score),[4],-0.223
same,glycan array binding signal (z-score),[5],-0.525
same,glycan array binding signal (z-score),[6],0.549
same,glycan array binding signal (z-score),[7],-0.367
same,glycan array binding signal (z-score),[8],-0.237
same,glycan array binding signal (z-score),[9],-0.334
same,glycan array binding signal (z-score),[10],0.027
same,glycan array binding signal (z-score),[11],-0.319
same,glycan array binding signal (z-score),[12],0.763
same,glycan array binding signal (z-score),[13],6.91
same,glycan array binding signal (z-score),[14],2.4
same,glycan array binding signal (z-score),Gal(b1-3)GlcNAc,-0.312
same,glycan array binding signal (z-score),Gal(b1-3)GlcNAc(b1-2)Man,-0.189
same,glycan array binding signal (z-score),[15],-0.279
same,glycan array binding signal (z-score),[16],4.26
same,glycan array binding signal (z-score),[17],2.53
same,glycan array binding signal (z-score),[18],6.72
same,glycan array binding signal (z-score),[19],0.459
same,glycan array binding signal (z-score),Gal(b1-4)GlcNAc6P,0.719
same,glycan array binding signal (z-score),Gal3S(b1-3)GalNAc,-0.408
same,glycan array binding signal (z-score),[20],-0.018
same,glycan array binding signal (z-score),Gal6S(b1-3)GlcNAc6S,-0.386
